These results are taken from PubChem BioAssay AID743449 (Broad Institute, 2014).

About 90 (0.9%) of roughly 9,900 compounds were called active. Another 2% or so got no clear call; they are omitted.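 Rule for the calls: active = mean normalized replicate activity at least 50 and at least half of replicates each reaching 50; inconclusive = only one of the two criteria met; inactive = neither criterion met.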 Shown is part of a subset that was picked to be rich in actives.

The nature of the experiment: YAP1 pathway inhibitors via CTGF transcript, primary screen, DLD1 colon cancer cells, RT-qPCR, single point (AID 743449).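 Note: 0% = neutral control wells and 100% = dasatinib control wells; higher means stronger suppression of CTGF expression like dasatinib.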 To be noted: DLD1 CTGF mRNA qPCR, 24 h; at 12.5 µM; active compounds read high.
In general, inhibition refers to the drop in the measured response relative to a control, in per cent. On to `O=C(Cc1ccncc1)N1CCCCN2[C@H](C1)[C@H](c1ccc(C#Cc3ccccc3F)cc1)[C@@H]2CO`, for which the inhibition is 104% (active).

Turning to `COc1ccccc1CN1[C@H](CO)[C@H](c2ccccc2)C12CN(C(=O)Cc1ccccc1)C2`, the inhibition was -16.1% (inactive).

With `O=C(Cc1ccncc1)N1CCCCN2[C@@H](CO)[C@@H](c3ccc(C#Cc4ccccc4F)cc3)[C@@H]2C1`, the inhibition is 27.9% (inactive).

For `O=C(Cc1ccncc1)N1CCCCN2[C@@H](CO)[C@H](c3ccc(C#Cc4ccccc4F)cc3)[C@@H]2C1`, the inhibition was 22.3% (inactive).

Turning to `C[C@@H]1CN([C@@H](C)CO)C(=O)CCCn2nncc2CO[C@H]1CN(C)C(=O)Oc1cccc2ccccc12`, the inhibition was -0.0735% (inactive).

Consider `COc1cccc(-c2ccc([C@H]3[C@@H](CO)N4CCCCN(C(=O)Cc5ccncc5)C[C@@H]34)cc2)c1`, for which the inhibition was 18.9% (inactive).

For the compound `COc1cccc(-c2ccc([C@@H]3[C@@H](CO)N4CCCCN(C(=O)Cc5ccncc5)C[C@@H]34)cc2)c1`, the inhibition is 32.9% (inactive).

Regarding `O=C(O)[C@H]1[C@H](CO)[C@H]2Cn3c(ccc(-c4ccncc4)c3=O)[C@@H]1N2S(=O)(=O)c1ccccc1F`, the inhibition is -4.67% (inactive).

As for `O=C(Cc1ccncc1)N1CCCCN2[C@H](CO)[C@@H](c3ccc(C#Cc4ccccc4F)cc3)[C@H]2C1`, the inhibition is 54.3% (active).

For `O=C(Cc1ccncc1)N1CCCCN2[C@H](C1)[C@@H](c1ccc(C#Cc3ccccc3F)cc1)[C@@H]2CO`, the inhibition is 12.4% (inactive).

In the case of `COc1cccc(-c2ccc([C@H]3[C@H]4CN(C(=O)Cc5ccncc5)CCCCN4[C@H]3CO)cc2)c1`, the inhibition was 76.7% (active).

As to `C/C=C/c1ccc([C@H]2[C@@H](CO)N3CCCCN(C(=O)Cc4cccnc4)C[C@@H]23)cc1`, the inhibition is -13.7% (inactive).

For the compound `C/C=C/c1ccc([C@H]2[C@H](CO)N3CCCCN(C(=O)Cc4cccnc4)C[C@@H]23)cc1`, the inhibition is 13.9% (inactive).

Turning to `O=C(Cc1ccncc1)N1CCCCN2[C@H](CO)[C@@H](c3ccc(C#Cc4ccccc4F)cc3)[C@@H]2C1`, the inhibition was 39.4% (inactive).

Regarding `O=C([C@H]1N[C@H]2c3cccc(=O)n3C[C@H]2[C@@H]1CO)N1CCCCC1`, the inhibition was -21.1% (inactive).
